Bioassay records deposited in PubChem BioAssay by The Scripps Research Institute Molecular Screening Center.
Only some compounds are listed: those with a hit (about 2.6% of all), similar ones and a draw of the others.
TCR CD3 inh – human TCR-CD3 binding inhibition. TAMRA-labeled TCR probe fluorescence, biochemical. inhibition, % at 9.4 µM. 0.37% of 360,000 active. AID 651800; in the data active = inhibition above about 19%;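 also: recombinant mutant TCR 2C K166C tagged with TAMRA read by polarization; 0% = receptor in buffer alone and 100% = receptor with positive control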
Fam108B inh – Fam108B inhibition, counter-screen for RBBP9 inhibitors | inhibition, % at 9.51 µM | AID 1947 | recombinant Fam108B, FP-Rh probe fluorescence polarization | 0.33% of 300,000 active;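 active = inhibition above the screen mean inhibition plus 3 SD, computed separately per campaign, cut at about 18% in these data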;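 also: inhibitors lower polarization as less probe binds the enzyme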
SIAE inh – human SIAE inhibition, primary screen; SIAE FP-Rh probe binding, fluorescence polarization; 0.69% of 370,000 active; Q9HAT2; inhibition, % at 9.66 µM;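 active = inhibition above a cutoff: mean of compounds within the control limits plus 3 SD of those, cut at about 17% in these data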;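 also: 0% = plate median of compound wells and 100% = probe without SIAE protein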
Target sequence (Q9HAT2 whole entry, looked up): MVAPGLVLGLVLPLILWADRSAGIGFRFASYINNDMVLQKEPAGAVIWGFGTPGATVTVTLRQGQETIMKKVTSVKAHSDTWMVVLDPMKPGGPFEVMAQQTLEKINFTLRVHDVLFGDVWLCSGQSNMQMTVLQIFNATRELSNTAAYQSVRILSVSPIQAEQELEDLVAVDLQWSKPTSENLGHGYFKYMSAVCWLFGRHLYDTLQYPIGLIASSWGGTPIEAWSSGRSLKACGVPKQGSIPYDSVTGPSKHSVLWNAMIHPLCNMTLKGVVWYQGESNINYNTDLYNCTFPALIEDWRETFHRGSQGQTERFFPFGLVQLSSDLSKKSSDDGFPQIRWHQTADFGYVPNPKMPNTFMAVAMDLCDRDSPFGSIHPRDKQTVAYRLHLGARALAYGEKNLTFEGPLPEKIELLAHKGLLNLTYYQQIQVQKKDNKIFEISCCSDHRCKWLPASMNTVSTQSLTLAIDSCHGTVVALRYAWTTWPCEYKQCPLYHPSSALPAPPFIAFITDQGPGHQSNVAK
PAD4 FP inh – inhibitors of human PAD4; Q9UM07; recombinant PAD4, RCA probe fluorescence polarization; inhibition, % at 6.36 µM; 0.41% of 330,000 active; AID 485272;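 active = percent inhibition above a cutoff equal to the mean of all tested compounds plus 3 SD, cut at about 15% in these data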;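 also: 0% = PAD4 with RCA probe and DMSO and 100% = probe without PAD4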
PME-1 primary – blocks human protein phosphatase methylesterase 1 | recombinant PME-1, FP-Rh probe fluorescence polarization | inhibition, % at 5.9 µM | 0.53% of 320,000 active | AID 2130;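 active = inhibition above the campaign mean of all compounds plus 3 SD, cut at about 26% in these data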;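 also: competitive labeling of PME-1 active site by serine hydrolase directed probe; 0% = PME-1 with DMSO and 100% = wells lacking PME-1 enzyme; inhibitors block probe labeling so polarization falls and inhibition rises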
PRMT1 inh – inhibitors of human PRMT1; 1.3% of 370,000 active; inhibition, % at 2.79 µM; Q99873; recombinant PRMT1, activity-based probe fluorescence polarization;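 active = inhibition above about 21% made by adding two undisclosed values, limit read from the data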
Numbers without * were called inactive; · = no result shown.

SMILES	TCR CD3 inh	Fam108B inh	SIAE inh	PAD4 FP inh	PME-1 primary	PRMT1 inh
COc1cc2c(cc1OC)CN(C(=O)c1ccc3[nH]c(C)c(C)c3c1)CC2	2	-2	0	-3	38*	-6
CCOc1ccc(N=C2NC(=O)S/C2=C\c2ccc(N(C)C)cc2)cc1	2	-86	-99	-10	-3	3
O=C(NC1CCCC1)C1CCN(S(=O)(=O)c2ccc3[nH]c(=O)oc3c2)CC1	·	·	4	·	·	1
Cc1ccccc1OCC(=O)NCC(=O)OCC(=O)c1ccc([N+](=O)[O-])cc1	12	10	-3	1	-7	24*
Cc1cccc(C)c1NC(=O)COC(=O)c1cccc2c1C(=O)c1ccccc1C2=O	3	-10	1	-6	71*	0
O=C1CNC(=O)/C(=C/c2ccco2)N1	0	-2	3	-3	-1	23*
CCCCc1ccc2nc(NC(=O)c3ccco3)sc2c1	·	·	-1	·	·	-3
O=C1c2c([N+](=O)[O-])cc([N+](=O)[O-])cc2S(=O)N1Cc1ccccc1 (stereo not given)	6	1	2	-7	-1	21*
COc1ccc(Cn2ccc3ccc(-c4ccc5ccn(C(=O)c6ccccc6OC)c5c4)cc32)cc1	·	·	-19	·	·	-2
COC(=O)C[C@H]1CC[C@@H]2[C@@H](COc3ccc(NC(=O)C4CCCCC4)cc3C(=O)N2C)O1	·	·	-1	·	·	-2
COc1cc(-c2nnc(-c3cccs3)o2)cc(OC)c1OC	-4	-1	18*	3	1	0
COC(=O)CCC(=O)Nc1sc(Cc2ccccc2)c(C)c1C(N)=O	-2	-1	-2	1	0	24*
O=C(Nc1ccc(S(=O)(=O)Nc2ncccn2)cc1)C1=COCCO1	2	-3	0	3	-7	22*
CC(=O)OCC1=C(C(=O)O)N2C(=O)C(NC(=O)c3ccc(F)cc3)C2SC1 (stereo not given)	7	1	7	-2	4	24*
C/C(=N\NC(=O)c1ccc(N/N=C(\C)c2ccc(O)cc2)cc1)c1ccc(O)cc1	2	16	9	-1	28*	0
CC(=O)c1cc(-c2ccc(Oc3ccccc3)cc2)c(=O)n2c1CCC2	·	·	-1	·	·	1
CCC(C)NC(=O)[C@@H]1CSC2c3ccccc3C(=O)N21 (stereo not given in full)	-5	3	-4	0	-5	21*
CCOc1ccc(NCc2cc3cc(OC)ccc3[nH]c2=O)cc1	-3	4	1	-8	0	2
O=C(NNc1ccc([N+](=O)[O-])cc1[N+](=O)[O-])C1C2CCCCC21 (stereo not given)	1	2	1	-3	3	1
O=C(CSc1nnc(-c2cccs2)n1-c1ccccc1)N1CCCC1	6	8	1	2	3	3
CCOc1ccccc1C(=O)Nc1ccc2nc(C)[nH]c(=O)c2c1	·	·	-1	·	·	-8
CCn1cc(C(=O)NCCCN2CCCC(C)C2)c(=O)c2cc(S(=O)(=O)N(C)C3CCCCC3)ccc21 (stereo not given)	-5	-7	3	-2	52*	1
O=C(OCC(=O)c1cccs1)c1ccccc1	2	0	2	-2	-5	-1
COC(=O)C[C@@H]1CC[C@H]2[C@H](COc3ccc(NC(=O)C4CCC4)cc3C(=O)N2C)O1	·	·	3	·	·	-3
Cc1ccc(Nc2nnc(-c3ccc(N4CCOCC4)c([N+](=O)[O-])c3)c3ccccc23)cc1	-7	5	10	0	48*	-3
SMILES	TCR CD3 inh	Fam108B inh	SIAE inh	PAD4 FP inh	PME-1 primary	PRMT1 inh
c1ccc2c(c1)-c1ccccc1C2N1CCOCC1	-1	·	-3	·	·	24*
C[C@H]1Cn2nnc(-c3ccccc3)c2Cn2c3ccccc3c(=O)n21	·	·	2	·	·	-1
COC(=O)[C@@]12CCCCC3=C1N(CCC3)C(=O)[C@H]2CC(=O)NCc1ccccc1	·	·	-3	·	·	0
COC(=O)C1CN(Cc2ccc(OC)cc2)CCS(=O)(=O)N1Cc1cn(Cc2ccc(F)cc2)nn1 (stereo not given)	·	·	5	·	·	2
CCn1c2ccccc2c2nnc(SCc3ccc(C(=O)OC)o3)nc21	2	3	3	1	4	24*
CCN(CC)C(=O)c1ccc2c(c1)NC(=O)C(C)(C)O2	·	·	5	·	·	1
COC(=O)c1ccc(NC(=O)Nc2ccc(OC)cc2)cc1	-1	5	1	-1	29*	3
C#CCNC(=O)C[C@@H]1C(=O)N(CC=C)C2=CCCCC[C@]21C(=O)OC	·	·	-3	·	·	-2
CCOC(=O)Cc1csc(NC(=O)c2sc3nc4cc(C)ccc4cc3c2N)n1	-7	4	3	-5	46*	5
O=C(/C=C\c1ccc(-c2ccccc2)o1)c1ccccc1	-7	0	-1	-8	-3	26*
CCN(CC)C(=O)CSc1nnc(-c2cccs2)o1	·	·	-4	·	·	2
O=C1/C(=C\c2ccco2)SC(=S)N1c1ccc(O)cc1	-5	16	8	-11	4	14
CON=C(C(=O)NC1C(=O)N2C(C(=O)O)=C(CSc3nc(=O)c(=O)[nH]n3C)CSC12)c1csc(N)n1 (stereo not given)	1	·	-7	·	·	21*
Cc1ccc(N(CC(=O)Nc2ccc(-c3nc4ccc(C)cc4s3)cc2)S(C)(=O)=O)cc1	-1	-19	-4	-8	-17	0
O=C(Cc1cnn(-c2ccccc2)c1)c1ccc(O)c(O)c1O	10	3	-15	-7	-12	39*
COCCCN1C(=O)[C@H](CC(=O)N2CCOCC2)[C@]2(C(=O)OC)CCCCC=C12	·	·	-1	·	·	2
O=C(O)CCN1C(=O)/C(=C/c2cccc(OCc3ccc(F)cc3)c2)SC1=S	·	·	-4	·	·	19
O=C(O)c1ccc(N/N=C/c2ccc(OC(=O)c3cccc(Cl)c3)cc2)cc1	-23	3	16	5	41*	6
CN(Cc1ccccc1)S(=O)(=O)c1cccc(C(=O)OCc2ccccc2Cl)c1	·	·	5	·	·	0
COc1cc2c(ccc3cc(OC)c(OC)c(O)c32)cc1O	39*	5	17	-2	2	0
CC(=O)Oc1ccc2c(C)cc(=O)oc2c1C(=O)c1ccccc1	3	0	5	0	-7	1
O=C(OC12CCCN(C1)/C(=C/c1ccncc1)C2)c1ccccc1 (stereo not given)	·	·	11	·	·	-1
COC(=O)c1c(NC(=O)/C=C/c2ccc3c(c2)OCO3)sc(C)c1C	-5	0	13	3	-2	2
